A selection: hits, their analogues and other compounds. The true share with any hit is near 7.8%.
Marburg entry inh: Marburg virus entry inhibition | actives 1.8% (n = 300,000) | AID 540276 | Potency, µM (titrated, usually from 37.8 µM), without a hit: top-dose activity change, negative = inhibition, actives largely listed as inhibitors | Marburg virus pseudotyped entry inhibition, cell reporter; calls by dose curve; tested in HEK293 cells; further: potency means the concentration at half of the fitted maximal effect
HCMV inh: inhibitors of human cytomegalovirus. activity change, negative = inhibition, % at 57.5 µM. HFF cells, HCMV-luciferase reporter, 72 h; active compounds read low. actives 4.5% (n = 410,000); in the data active means activity change below about -60%; inconclusive means no clear call, values can overlap the other calls; inactive means above about -39%
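Steps: HFFs plated, 16 h 37C; compounds added; HCMV-luciferase added to MOI 1 PFU/cell; 72 h 37C; OneGlo reagent, 5 min room temperature; luminescence read, normalized to controls.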
HCV inh: HCV inhibition. Huh7.5.1 HCVcc-Cre infection, luciferase reporter, 44 h. Potency, µM (top dose mostly 41.8 µM), for inactives: at the highest dose activity change, negative = inhibition, usual class: inhibitors. actives 3.4% (n = 340,000). AID 651820; active means well fitted inhibition curve with a large enough effect; inconclusive means small, poorly fitted or top-dose-only effect, or another doubt; inactive means no such curve, though single readings can be large or run the other way; further: potency means the concentration at half of the fitted maximal effect
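Antiviral activity was scored by luciferase reporter output from cells infected with HCVcc-Cre (~0.5 moi) in presence of compound, 44 h infection period, cells seeded 1,000/well 4 h prior.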
Vaccinia Venus: vaccinia inhibition (Venus reporter). Vaccinia virus Venus reporter expression, fluorescence. Potency, µM (titrated, usually from 36.5 µM), inactives show at the top dose activity change, negative = inhibition, hits mostly inhibitors. actives 0.46% (n = 330,000); calls by dose curve; tested in A549 cells; further: potency means the concentration at half of the fitted maximal effect; nearly all actives have a fitted effect of over 30% in size
VACV mCherry inh: inhibitors of vaccinia virus infection (mCherry reporter signal). Vaccinia virus mCherry reporter infection, fluorescence. actives 0.63% (n = 310,000). Potency, µM (series often up to 36.5 µM), inactives show at the highest dose activity change, negative = inhibition, most hits filed as inhibitors; calls by dose curve; tested in A549 cells; further: potency means the concentration at half of the fitted maximal effect; nearly all actives have a fitted effect of over 35% in size
Lassa entry inh: inhibitors of Lassa virus binding or cell entry | AID 540256 | Potency, µM (series often up to 37.9 µM), without a hit: top-dose activity change, negative = inhibition, hits mostly inhibitors | actives 1.2% (n = 300,000) | Lassa virus pseudotype entry inhibition, cell reporter; calls by dose curve; tested in HEK293 cells; further: potency means the concentration at half of the fitted maximal effect; nearly all actives have a fitted effect of over 50% in size
An asterisk follows results filed as active; [ ] = another dose, or the depositor's remark. On the % scale 0 is the no-effect control and ±100 the full control effect.

How did COc1cc(CN2CCC(C(=O)NC(c3ccc(F)cc3)c3ncccc3C)CC2)cc(OC)c1 (stereo not given) do in these assays?
HCMV inh: 4; Vaccinia Venus: -8%; VACV mCherry inh: -25%

Results for O=C(COc1ccc2c(-c3ccccc3)cc(=O)oc2c1)N[C@@H](Cc1c[nH]c2ccc(O)cc12)C(=O)O ?
HCMV inh: 19; HCV inh: inconclusive; Vaccinia Venus: -6%; VACV mCherry inh: 2%

Results for CC(C)(C)c1ccc(OCCCC(=O)NNC(=O)c2ccccc2O)cc1 ?
Marburg entry inh: inconclusive; HCMV inh: 20; HCV inh: inconclusive; Vaccinia Venus: inconclusive; VACV mCherry inh: 14µM*; Lassa entry inh: inconclusive

What do the screens show for `CCN(CC)C(=O)C1=C(C)N(Cc2ccc(C(C)(C)C)cc2)C(=O)C(CC(=O)NC(c2ccccc2)c2ccccc2)C1` (stereo not given)?
HCMV inh: -18; Vaccinia Venus: 13µM*; VACV mCherry inh: inconclusive

How did CC1=C(C(=O)Nc2ccc(Cl)cc2)C(c2ccccc2C)n2ncc(C(=O)Nc3ccc(C)cc3)c2N1 (stereo not given) do in these assays?
Marburg entry inh: 5.6µM*; HCMV inh: -32; Vaccinia Venus: -12%; VACV mCherry inh: -3%; Lassa entry inh: inconclusive

What do the screens show for `O=C(Nc1nnc(S(=O)(=O)N2CCCc3ccccc32)s1)c1ccccc1Cl`?
HCMV inh: 1; Vaccinia Venus: -11%; VACV mCherry inh: -8%; Lassa entry inh: 8%[46.1 µM]

Results for CC(=O)Nc1ccc(OCC(O)Cn2c3ccccc3c3ccccc32)c(C)c1 (stereo not given) ?
Marburg entry inh: -13%; HCMV inh: -61*; HCV inh: inconclusive; Vaccinia Venus: inconclusive; VACV mCherry inh: inconclusive; Lassa entry inh: inconclusive

Results for CCOC(=O)C(Cc1ccccc1)C(=O)NCc1ccccc1 (stereo not given) ?
Marburg entry inh: 0%; HCMV inh: -6; HCV inh: 12%; Vaccinia Venus: -13%; VACV mCherry inh: -10%; Lassa entry inh: 11%

Results for CCC[C@H]1[C@@H](NC(=O)Nc2ccc(C(F)(F)F)cc2)CC[C@@]23CCCN2C(=O)CCC[C@@H]13 ?
HCMV inh: -5

How did Cn1c(Oc2ccc(F)cc2)c(C=O)c2ccccc21 do in these assays?
Marburg entry inh: inconclusive; HCMV inh: -32; HCV inh: -23%; Vaccinia Venus: -15%; VACV mCherry inh: inactive; Lassa entry inh: 9%[46.1 µM]

Results for O=[N+]([O-])c1cccc2c(N3CCCC3)ccnc12 ?
Marburg entry inh: inconclusive; HCMV inh: -106*; HCV inh: 3.5µM*; Vaccinia Venus: 7.1µM*; VACV mCherry inh: inconclusive; Lassa entry inh: inconclusive

How did COc1ccccc1N(CC(=O)N/N=C(\C)c1ccc(F)cc1)S(=O)(=O)c1ccccc1 do in these assays?
Marburg entry inh: 0%; HCMV inh: -101*; HCV inh: 0%; Vaccinia Venus: -12%; VACV mCherry inh: -4%; Lassa entry inh: 11%

How did Cc1cc(C)c(S(=O)(=O)NCCc2csc3nc(-c4ccc(Cl)cc4)nn23)c(C)c1 do in these assays?
HCMV inh: -66*; Vaccinia Venus: -29%; VACV mCherry inh: -27%; Lassa entry inh: -1%[46.1 µM]

What do the screens show for `COC(=O)C1=C(C(=O)OC)[C@@H]2N(C)c3ccccc3[C@@]23CCC(=O)N(Cc2ccc(OC)cc2)C3=N1`?
Marburg entry inh: -9%[14.2 µM]

Results for O=C(CN1C(=O)COc2ccccc21)Nc1ccccc1F ?
HCMV inh: 6; HCV inh: -8%

What do the screens show for `CCC(CO)Oc1cc(NCc2ccccc2Cl)c2ncn(C(C)C)c2c1` (stereo not given)?
HCMV inh: 28; HCV inh: 2.2µM*; Vaccinia Venus: -25%; VACV mCherry inh: -16%

What do the screens show for `N#Cc1ccc(CSc2nnc(-c3ccccn3)n2-c2ccccc2)cc1`?
Marburg entry inh: inconclusive; HCMV inh: 0; HCV inh: -1%; Vaccinia Venus: -25%; Lassa entry inh: inconclusive

What do the screens show for `Cc1cc(N2CCCCC2)nc2ccc(NC(=O)c3cccc(Cl)c3)cc12`?
HCMV inh: -62*; Vaccinia Venus: -14%; VACV mCherry inh: -14%; Lassa entry inh: 4%[46.1 µM]

How did CCN(CC(=O)Nc1c(F)cccc1F)C(=O)c1c(-c2ccccc2Cl)noc1C do in these assays?
HCMV inh: -23; Vaccinia Venus: -3%; VACV mCherry inh: -3%

Results for CCn1c(-c2ccccc2Cl)nn(CC(=O)Nc2cc(Cl)ccc2Cl)c1=S ?
Marburg entry inh: inconclusive; HCMV inh: inconclusive; HCV inh: 13µM*; Vaccinia Venus: -25%; VACV mCherry inh: -3%[1.46 µM]; Lassa entry inh: inconclusive

Results for O=C(NCCc1ccc(Cl)cc1)c1ccc2c(c1)N(Cc1ccc(F)cc1Cl)C(=O)CS2 ?
Marburg entry inh: -28%[46.1 µM]; HCMV inh: -64*; Vaccinia Venus: inconclusive; VACV mCherry inh: -18%; Lassa entry inh: inconclusive

Results for COc1cc(CN(C(=O)c2ccccc2[N+](=O)[O-])c2ccccn2)cc(OC)c1OC ?
Marburg entry inh: -40%[46.1 µM]; HCMV inh: -4; Vaccinia Venus: 4%; VACV mCherry inh: -12%; Lassa entry inh: -2%[46.1 µM]

What do the screens show for `O=C1CN(C(=O)COc2ccccc2)C(c2ccc(F)cc2)c2cc(Br)ccc2N1` (stereo not given)?
Marburg entry inh: inconclusive; HCMV inh: 3; Vaccinia Venus: -15%; VACV mCherry inh: -4%; Lassa entry inh: -20%[46.1 µM]

How did Cc1ccc2c(c1)c(=O)c(C(=O)c1ccncc1)cn2CC(=O)Nc1ccc(C(C)C)cc1 do in these assays?
HCMV inh: 3; Vaccinia Venus: -1%[7.34 µM]; VACV mCherry inh: -2%[7.34 µM]; Lassa entry inh: 5%[46.1 µM]

What do the screens show for `COc1ccc(S(=O)(=O)N2CCCCC2)cc1NC(=O)c1ccc([N+](=O)[O-])o1`?
Marburg entry inh: 19%[46.1 µM]; HCMV inh: 72; HCV inh: 10µM*; Vaccinia Venus: -19%; VACV mCherry inh: inactive; Lassa entry inh: -9%[46.1 µM]

How did CCOc1ccccc1C(=O)NC1CCN(CC(=O)Nc2cc(OC)ccc2OC)CC1 do in these assays?
HCMV inh: inconclusive; HCV inh: 11µM*

What do the screens show for `CCOc1ccc(-c2cn3c(n2)sc2cc(C(=O)NCCCN4CCCCC4)ccc23)cc1`?
Vaccinia Venus: -21%; VACV mCherry inh: -19%; Lassa entry inh: -3%[46.1 µM]

What do the screens show for `Cc1ccnc2c(O)cccc12`?
Vaccinia Venus: 5%; VACV mCherry inh: -12%

Results for Cc1cc(C)cc(NC(=O)Cn2cc(C(=O)c3cccs3)c3ccccc32)c1 ?
Marburg entry inh: inconclusive; HCMV inh: inconclusive; Vaccinia Venus: -16%; VACV mCherry inh: -9%; Lassa entry inh: inconclusive

How did O=C(CSCc1ccc(F)cc1)Nc1ccc(N2CCOCC2)cc1N1CCOCC1 do in these assays?
HCMV inh: 2; HCV inh: -12%

Results for Cc1cc(C)c(C#N)c(SCCS(=O)(=O)c2ccc(Cl)cc2)n1 ?
Marburg entry inh: -18%[46.1 µM]; HCMV inh: inconclusive; HCV inh: inconclusive; Vaccinia Venus: inconclusive; VACV mCherry inh: 4.5µM*; Lassa entry inh: inconclusive

Source: PubChem BioAssay
